Measurements: PubChem BioAssay AID743313 (Broad Institute, 2014)
Calls of active or inactive are those of the source.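 How the source made its calls: active means cell killing with a fitted half-maximal concentration no more than twice the top valid dose used; inconclusive means flat curve with a moderate signal drop, or poor fit; inactive means the rest.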

Experiment: HepG2 cell cytotoxicity, dose response, cytotoxicity control, plate reader, dry powder, set 7 (AID 743313)
Settings: HepG2 viability, ATP luminescence (CellTiter-Glo), 72 h; series mostly up to 26 µM

Row | Compound | outcome
1 | Cc1cccc(OCCn2c(=S)[nH]c3ccccc32)c1 | inactive
2 | Fc1cccc2c1[nH]c(=S)n2CCOc1ccccc1 | inactive
3 | COc1ccccc1OCCn1c(=S)[nH]c2ccccc21 | inactive
4 | Cc1ccc(C(C)C)c(OCCn2c(=S)[nH]c3cccc(C)c32)c1 | inactive
5 | S=c1[nH]c2ccccc2n1CCOc1ccccc1Cl | inactive
6 | Fc1ccc2c(c1)[nH]c(=S)n2CCOc1ccccc1 | inactive
7 | S=c1[nH]c2ccccc2n1CCOc1ccccc1 | inactive
8 | Fc1cccc(OCCn2c(=S)[nH]c3ccccc32)c1 | inactive
9 | Cc1cccc(OCCn2c(=S)[nH]c3ccc(C(F)(F)F)cc32)c1 | inactive
10 | c1ccc(OCCn2cnc3ccccc32)cc1 | inactive
11 | Cc1ccc(OCCn2cnc3ccccc32)c(C(C)C)c1 | inactive
12 | Cc1ccc(C(C)C)c(OCCn2c(=S)[nH]c3ccc(F)cc32)c1 | inactive
13 | Cc1cccc(OCCn2c(=S)[nH]c3cc(F)ccc32)c1 | inactive
14 | O=c1[nH]c2ccccc2n1CCOc1ccccc1 | inactive
15 | Fc1ccc2[nH]c(=S)n(CCOc3ccccc3)c2c1 | inactive
16 | Cc1ccc(C(C)C)c(OCCn2c(=S)[nH]c3cccc(F)c32)c1 | inactive
17 | Cc1ccc(C)c(OCCn2c(=S)[nH]c3ccccc32)c1 | inactive
18 | CC(C)(C)c1ccc(OCCn2c(=S)[nH]c3ccccc32)cc1 | inactive
19 | Cc1ccc(C(C)C)c(OCCn2c(=S)[nH]c3cc(F)ccc32)c1 | inactive
20 | COc1ccc(OCCn2c(=S)[nH]c3ccccc32)cc1 | inactive
21 | Cc1cccc(OCCn2c(=S)[nH]c3c(F)cccc32)c1 | inactive
22 | CCOc1ccc(OCCn2c(=S)[nH]c3ccccc32)cc1 | inactive
23 | Fc1ccc(OCCn2c(=S)[nH]c3ccccc32)cc1 | inactive
24 | Fc1ccccc1OCCn1c(=S)[nH]c2ccccc21 | inactive
25 | Cc1ccc(C(C)C)c(OCCn2c(=S)[nH]c3c(F)cccc32)c1 | inactive
26 | Cc1cccc2[nH]c(=S)n(CCOc3ccccc3)c12 | inactive
